# AHR activator – activators of human aryl hydrocarbon receptor. P35869. 320,000 tested, 2.5% active. activation, % at 5 µM. AID 2796. AHR-responsive luciferase reporter cells, luminescence; in the data active means activation above about 47%
# ssDAF-12 act – S. stercoralis DAF-12 activation, primary screen; HEK293 ssDAF-12/GRIP1 lit1-tk-luc reporter, luminescence; % of 3 µM dafachronic acid response; activation, % at 6.8 µM; 370,000 tested, 1% active;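 active means activation above the mean over all tested compounds plus 3 SD, cut at about 0.9% in these data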
# DAX1 inh-1 – DAX1 (NR0B1) inhibition, primary screen; AID 652010; inhibition, % at 6.8 µM; 370,000 tested, 1.1% active; HEK293T StAR-luciferase reporter, SF-1/DAX-1 repression relief;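 active means inhibition above the mean over all tested compounds plus 3 SD, cut at about 3.6% in these data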;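 further: higher inhibition means more luminescence from relief of DAX-1 repression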
# DAX1 inh-2 – inhibitors of human orphan nuclear receptor DAX1 (NR0B1); 340,000 tested, 0.99% active; inhibition, % at 6.75 µM; HEK293 Gal4-DAX1 luciferase reporter, luminescence;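 active means inhibition above the mean over all tested compounds plus 3 SD, cut at about 4.2% in these data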;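 further: inhibition shows as a rise in luminescence from relieved DAX1 repression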
# Target sequence (P51843 207-470 limits assumed): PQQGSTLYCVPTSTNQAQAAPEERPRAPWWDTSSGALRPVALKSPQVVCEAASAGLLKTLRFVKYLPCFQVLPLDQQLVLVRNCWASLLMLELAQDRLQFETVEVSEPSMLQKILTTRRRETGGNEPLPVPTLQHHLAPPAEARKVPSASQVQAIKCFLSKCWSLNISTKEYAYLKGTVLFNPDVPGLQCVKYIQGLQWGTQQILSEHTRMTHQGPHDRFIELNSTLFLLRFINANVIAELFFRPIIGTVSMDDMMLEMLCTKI
# hgDAF12 agonist – hgDAF-12 agonism, primary luciferase screen | HEK293 GAL4-hgDAF12 UAS-luciferase reporter, agonist luminescence; normalized to butyrate control | activation, % at 6.8 µM | 370,000 tested, 1.8% active;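 active means activation above a cutoff set at the mean of all screened compounds plus 3 SD, cut at about 10% in these data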
# hcDAF-12 act – H. contortus DAF-12 activation, primary screen; activation, % at 6.8 µM; HEK293 hcDAF-12 lit1-tk-luc reporter, luminescence; 0% DMSO, 100% Δ7-dafachronic acid; 370,000 tested, 1.4% active;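 active means activation above the mean of all tested compounds plus 3 SD, cut at about 5.5% in these data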
# Numbers stand for hits; n = inactive; x = no result shown. The list is not random: actives were taken first. Their share in the collection is about 5.7%.
SMILES,AHR activator,ssDAF-12 act,DAX1 inh-1,DAX1 inh-2,hgDAF12 agonist,hcDAF-12 act
COc1ccc(C(=O)NC(=S)NNC(=O)c2cnccn2)cc1OC,n,n,n,4.9,n,n
CC1=CCC(C(=O)O)C(C(=O)Nc2cccnc2)C1 (stereo not drawn),n,1.7,n,n,n,n
Cc1ccc(C(=O)N/N=C\c2ccncc2)s1,55,n,n,n,n,n
COc1ccc(NC(=O)C(=S)NC2CCCCC2)cc1,n,n,n,n,12,n
CCOC(=O)C1CCN(C(=O)c2ccc(OCC(=O)Nc3ccc(OCC)cc3)c(OC)c2)CC1,n,n,n,4.2,n,n
Nc1c(C(=O)Nc2nccs2)sc2nc(-c3cccs3)cc(C(F)(F)F)c12,65.2,n,n,n,n,n
CCNC(=O)N1CCN(c2ccc(N3CCN(C(=O)NCC)[C@H](C)C3)c(C)c2)[C@H](C)C1,x,n,n,x,n,n
COc1ccc2c(c1)[C@@H](NC(=O)C(F)(F)F)[C@@H]1CCCC[C@]21c1ccccc1,x,n,n,x,n,n
COc1ccc(Cl)cc1NC(=O)CN(C)C(=O)c1sccc1-c1ccccc1,55,n,n,n,n,n
CCCc1nc2ccc(N)cc2c(=O)n1Cc1ccccc1Cl,n,n,n,n,n,n
O=C(CSc1nc(=O)n2ccccc2n1)Nc1cccc2ccccc12,n,1.0,n,n,n,n
COC(=O)C1=C(C)N(Cc2ccccc2C(F)(F)F)C(=NCc2ccc(C(F)(F)F)cc2)NC1c1cccc(Cl)c1 (stereo not drawn),x,n,n,x,n,n
CCN(CC)c1ccc(/C=N/Nc2nn[nH]n2)cc1,n,n,n,n,n,n
CC(=O)c1sc(NC(=O)COc2ccccc2)nc1C,n,n,n,4.5,n,n
CSCC[C@@H](C(=O)O)N1Cc2ccccc2C1=O,n,n,n,n,n,6.0
CN(C)C(=O)c1ccc(NC(=O)CSc2nnc(-c3ccc4c(c3)OCO4)o2)cc1,x,n,n,n,n,n
Cc1cccc(NC(=O)c2cccnc2)c1C,n,n,n,n,n,n
O=C(Nc1nnc(Cc2ccccc2)s1)c1cccnc1,n,n,n,n,n,n
COc1cc(/C=N/N(C)c2ccccc2)cc(Cl)c1O,52,n,n,n,n,n
CCCCC(=O)Nc1nn(CCC)c2nc3ccccc3cc12,47.5,n,n,n,n,n
Cc1ccc(S(=O)(=O)CCC(=O)Nc2cccc([N+](=O)[O-])c2)cc1,n,n,n,7.3,n,n
Cn1nc(-c2ccccc2)nc1-c1ccccc1,48.3,n,n,n,n,6.3
CCOCCCNC(=O)CN1CCN(Cc2ccc(Cl)cc2)C1=O,n,n,n,n,n,n
COc1ccc(Cl)cc1NC(=O)COC(=O)C1CC(=O)N(Cc2ccccc2)C1 (stereo not drawn),n,n,n,n,n,n
CCc1ccc(NC(=O)C(=S)NC2CCCCC2)cc1,n,n,n,n,n,n
SMILES,AHR activator,ssDAF-12 act,DAX1 inh-1,DAX1 inh-2,hgDAF12 agonist,hcDAF-12 act
CN(C(=O)c1ccc(NC(=O)Cc2cccc(NC(=O)C3CCN(C(=O)C4CCCCC4)CC3)c2)cc1)C1CCCC1,n,n,n,n,n,n
O=C1C=CC(=O)N1c1ccccc1N1C(=O)C=CC1=O,x,n,4.0,4.3,n,n
O=C(Cn1c2[n+](c3ccc(C(F)(F)F)cc31)CCCCC2)Nc1ccccc1,n,n,n,n,n,5.9
O=C(NCC(c1cccs1)N1CCOCC1)C1CCN(S(=O)(=O)c2ccccc2C(F)(F)F)CC1 (stereo not drawn),n,n,n,n,n,n
CCc1ccc(/C=C2\SC(=S)N(CCCC(=O)Nc3ccc(C(=O)O)cc3)C2=O)cc1,n,n,n,n,n,6.0
O=C(Nc1ccccc1)C1C2CCCCC21 (stereo not drawn),n,n,n,n,n,n
Cc1nn(Cc2ccccc2)c(Cl)c1/C=N/NC(=O)c1cccnc1,52,15,n,n,n,n
O=C(N/N=C/c1cc(O)ccc1Br)c1cccnc1,n,n,n,n,n,n
COc1cc(OC)cc(C(=O)Nc2c(F)cccc2F)c1,59,n,n,n,n,n
CCCc1c(C)c2ccc(OCC(C)=O)cc2oc1=O,n,n,n,n,n,n
O=C(N[C@H](Cc1ccccc1)C(=O)N1CCN(Cc2ccccn2)CC1)[C@H]1O[C@@H](n2ccc(=O)[nH]c2=O)[C@H](O)[C@@H]1O,x,n,n,x,n,n
